ALDH1A1 inh = blocks purified human ALDH1A1 activity | Potency, µM (doses to about 75.3 µM), for the others: at the highest dose activity, negative = inhibition, hits mostly inhibitors | Purified ALDH1A1, NADH fluorescence, propionaldehyde substrate | P00352 | 7.3% of 220,000 active; active = well fitted inhibition curve with a large enough effect, not every such curve was filed as active; inconclusive = small, poorly fitted or top-dose-only effect, or another doubt; inactive = no such curve, though single readings can be large or run the other way;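 note: plate controls were no enzyme wells and a reference inhibitor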
PLK1 PBD inh = blocks phosphopeptide binding to human PLK1 polo-box domain; P53350; Plk1 PBD binding of FITC phosphopeptide, fluorescence polarization; Potency, µM, without a hit: max response, negative = inhibition, hits mostly inhibitors; 2.8% of 360,000 active; note: series mostly up to about 57 µM; nearly all actives have a fitted effect of over 65% in size
VP16 counter = Gal4-VP16 reporter inhibition counter-screen. Drosophila S2 Gal4-VP16 UAS-luciferase, luminescence, 20 h. Potency, µM (highest dose often 53.6 µM), inactives show top-dose activity, negative = inhibition, actives largely listed as inhibitors. 3.5% of 310,000 active. AID 2546;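 note: Gal4-VP16 expression switched on by copper sulfate through the metallothionein promoter; nearly all actives have a fitted effect of over 50% in size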
Sfp PPTase inh = inhibitors of Bacillus subtilis Sfp phosphopantetheinyl transferase. Q9F4F7. Biochemical Sfp PPTase activity, qHTS. Potency, µM, inactives show largest response in the series, negative = inhibition, usual class: inhibitors. 3.5% of 310,000 active. AID 1490;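 note: the enzyme is Sfp with the accession as filed and its product quenches rhodamine fluorescence; 0% = enzyme reaction without inhibitor and -100% = no enzyme wells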
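Fluorescence-quenching assay: 15 nM Sfp-PPTase preincubated 15 min at room temperature with compound, then 5 uM rhodamine-CoA and 12.5 uM BHQ-2-labelled YbbR peptide added. Fluorescence (ex 525/em 598 nm) read at start and after 30 min; difference gives rate.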
RORgamma inh = inhibitors of mouse ROR gamma transcriptional activity; Drosophila S2 Gal4-RORgamma UAS-luciferase reporter, 20 h; 5.4% of 310,000 active; Potency, µM (highest dose often 53.6 µM), without a hit: at the highest dose activity change, negative = inhibition, most hits filed as inhibitors; note: nearly all actives have a fitted effect of over 60% in size
Target sequence (P51450 whole entry, looked up, the tested form may be a part): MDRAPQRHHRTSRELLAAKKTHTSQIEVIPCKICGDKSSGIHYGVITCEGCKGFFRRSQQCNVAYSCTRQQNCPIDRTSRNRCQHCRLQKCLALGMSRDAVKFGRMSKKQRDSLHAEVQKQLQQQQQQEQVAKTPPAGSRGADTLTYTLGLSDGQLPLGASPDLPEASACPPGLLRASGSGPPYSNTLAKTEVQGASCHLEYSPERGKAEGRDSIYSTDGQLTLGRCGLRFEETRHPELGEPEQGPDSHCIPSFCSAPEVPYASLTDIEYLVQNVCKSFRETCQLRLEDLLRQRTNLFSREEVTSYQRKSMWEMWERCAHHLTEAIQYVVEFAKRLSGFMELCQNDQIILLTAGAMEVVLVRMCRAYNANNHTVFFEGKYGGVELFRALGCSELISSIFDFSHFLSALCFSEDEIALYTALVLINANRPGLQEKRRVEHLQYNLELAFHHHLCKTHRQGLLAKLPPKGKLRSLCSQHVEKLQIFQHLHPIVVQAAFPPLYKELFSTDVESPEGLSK
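In this cell-based reporter format, copper sulfate (700 uM final) drives Gal4–ROR gamma fusion expression from a metallothionein promoter in Drosophila Schneider cells; compounds preincubated 1 hr, reporter read after 20 hr at ambient temperature.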
An asterisk follows results filed as active; [ ] = dose if it differs, or a comment. Rows were chosen to be rich in hits. Some 12% of all compounds tested hit in one or more screens of this group. Unless noted, calls come from the whole dose curve; as a rule, active = well fitted curve in the direction sought with a large enough effect; inconclusive = small, poorly fitted or top-dose-only effect, or another doubt; inactive = no such curve, though single readings can be large; an effect the other way counts as inactive or inconclusive. Unless noted, % is set by controls: 0 for no effect and ±100 for the full control effect; potency is the fitted concentration of half-maximal effect.

How did CCc1ccc(O)c(N=Cc2ccccc2O)c1 do in these assays?
ALDH1A1 inh: inconclusive; PLK1 PBD inh: 0%; VP16 counter: -28%; Sfp PPTase inh: -26%; RORgamma inh: 13µM*

Results for C1CCN(c2nc3nonc3nc2N2CCCC2)C1 ?
ALDH1A1 inh: -6%; PLK1 PBD inh: -1%; VP16 counter: 0%; Sfp PPTase inh: 7%; RORgamma inh: 24%

What do the screens show for `CC(C)(C)NC(=O)c1ccc2c(c1)C(=O)N(C1CCCCC1)C2=O`?
ALDH1A1 inh: 2.8µM*; PLK1 PBD inh: 0%; VP16 counter: -2%; Sfp PPTase inh: 2%; RORgamma inh: 25%

How did CCCC(=O)Nc1ccc2nc(SCC(=O)N3CCCC3)sc2c1 do in these assays?
ALDH1A1 inh: 2%; PLK1 PBD inh: -12%; VP16 counter: -14%; Sfp PPTase inh: 6%; RORgamma inh: 11%

Results for COc1ccc(N(C(=O)c2ccco2)C(C(=O)NC2CCCCC2)c2cccs2)cc1OC (stereo unspecified) ?
ALDH1A1 inh: 11%; PLK1 PBD inh: -1%; VP16 counter: -3%; Sfp PPTase inh: 8%; RORgamma inh: inconclusive

What do the screens show for `CCn1c(/C=C/c2ccccc2)nc2ccccc21`?
ALDH1A1 inh: inconclusive; PLK1 PBD inh: -2%; VP16 counter: inconclusive; Sfp PPTase inh: 2%; RORgamma inh: 16µM*

What do the screens show for `Cc1c(C)[n+](=O)c(-c2ccco2)c(C)n1[O-]`?
ALDH1A1 inh: 25µM*; PLK1 PBD inh: 0%; VP16 counter: -3%; Sfp PPTase inh: -1%; RORgamma inh: -5%

How did O=[N+]([O-])c1cc(Cc2ccccc2)cc(C=Nc2ccc(N3CCOCC3)cc2)c1O do in these assays?
ALDH1A1 inh: inconclusive; PLK1 PBD inh: 39%; VP16 counter: -15%; Sfp PPTase inh: -17%; RORgamma inh: inconclusive

What do the screens show for `CCOC(=O)c1nn(-c2ccc(F)cc2)c(=O)c(C#N)c1C`?
PLK1 PBD inh: -2%; VP16 counter: -10%; Sfp PPTase inh: 4%; RORgamma inh: 15%[1.91 µM]

Results for C=CCOc1ccc(C[C@H](N)C(=O)NC[C@H]2O[C@@H](n3cc(C)c(=O)[nH]c3=O)C[C@@H]2O)cc1 ?
PLK1 PBD inh: 0%

What do the screens show for `CCC(=O)Nc1nc(C)c(-c2csc(Nc3cccc(C(=O)O)c3)n2)s1`?
ALDH1A1 inh: inconclusive; PLK1 PBD inh: inconclusive; VP16 counter: -3%; Sfp PPTase inh: 20µM*; RORgamma inh: -9%

What do the screens show for `CCCc1nn2c(=O)c(C(c3ccc(C)cc3)c3c(O)nc4sc(CCC)nn4c3=O)c(O)nc2s1`?
ALDH1A1 inh: inconclusive; PLK1 PBD inh: -19%; VP16 counter: -15%; Sfp PPTase inh: 9%; RORgamma inh: -1%

What do the screens show for `Cc1c(C)c2c(OCC(=O)O)cc3c(c2oc1=O)CCC(C)(C)O3`?
PLK1 PBD inh: -6%; VP16 counter: 3%; Sfp PPTase inh: 15%; RORgamma inh: 7%

How did COc1cc(C(=O)Nc2ccc(NC(=O)c3ccccc3)nc2)cc(OC)c1OC do in these assays?
PLK1 PBD inh: -3%; VP16 counter: 22%; Sfp PPTase inh: 9%; RORgamma inh: 0%

How did COc1ccc(/C=C2\N=C(C)OC2=O)cc1[N+](=O)[O-] do in these assays?
ALDH1A1 inh: 18µM*; PLK1 PBD inh: inconclusive; VP16 counter: 0%; Sfp PPTase inh: 11%; RORgamma inh: 13%

Results for O=C(Cc1cccs1)NNC(=S)NC(=O)c1ccc(F)c(F)c1 ?
ALDH1A1 inh: inconclusive; PLK1 PBD inh: -17%; VP16 counter: 5.6µM*; Sfp PPTase inh: -27%; RORgamma inh: 6.3µM*

Results for CCOC(=O)/C(=N/Nc1ccccc1)c1csc(Nc2ccccc2)n1 ?
ALDH1A1 inh: 9%; PLK1 PBD inh: 3%; VP16 counter: -21%; Sfp PPTase inh: 14%; RORgamma inh: -41%

How did COc1ccccc1C(=O)NCCOc1ccc(C(C)(C)C)cc1 do in these assays?
PLK1 PBD inh: 4%; VP16 counter: inconclusive; Sfp PPTase inh: 4%; RORgamma inh: inconclusive

Results for O=C(NCCc1cccc(C(F)(F)F)c1)C1CCC(=O)N(CCc2cccc(F)c2)C1 (stereo unspecified) ?
PLK1 PBD inh: -7%; VP16 counter: 0%; Sfp PPTase inh: 7%; RORgamma inh: 23%

How did COc1ccc(C2Nc3ccccc3NC3=C2C(=O)CC(C)(C)C3)cc1OC (stereo unspecified) do in these assays?
PLK1 PBD inh: -5%; VP16 counter: -3%; Sfp PPTase inh: 28%; RORgamma inh: -4%

Results for CC(=O)N1CCC2(CCCN(Cc3cc(C(F)(F)F)cc(C(F)(F)F)c3)C2)CC1 ?
ALDH1A1 inh: 0%; VP16 counter: 14%; Sfp PPTase inh: 3%; RORgamma inh: -2%
